# LGR2 antag: inhibitors of bursicon-induced Drosophila LGR2 receptor cAMP signaling | HEK293 LGR2, CRE-luciferase, bursicon-stimulated, 4 h | actives 0.35% (n = 380,000) | inhibition, % at 9.99 µM | AID 720647;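 active = drop in luminescence signal, shown as inhibition above about 50% in the replicate tests, limit read from the data, passing the limit was not always enough; inconclusive = probably only some replicates passing the limit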;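 note: agonist challenge used bursicon conditioned medium at about half maximal strength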
# PAX8 inh HTS: lowers PAX8-driven luciferase in RMG-I cells; RMG-I TPO-luciferase reporter, SteadyGlo, 24 h; actives 1.2% (n = 360,000); inhibition, % at 12.6 µM;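 active = mean replicate inhibition at least 60% with every replicate also reaching 60%; inconclusive = only one of the two criteria is met; inactive = mean below 60% and not all replicates reaching 60%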;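 note: luciferase light reporting Pax8 driven TPO promoter activity; plate controls were median of neutral control wells for no effect and mitoxantrone controls for full effect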
# EWS-Fli block: inhibitors of EWS/Fli oncoprotein transcriptional activity | A673 NR0B1-luciferase reporter, viability-normalised | inhibition, % at 12.6 µM | AID 651661 | actives 0.67% (n = 350,000);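 active = mean inhibition of at least 50% after viability correction, with every replicate also passing that limit; inconclusive = mean reaches 50% but only one of two replicates passes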;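 note: firefly luciferase signal divided by Alamar Blue viability fluorescence both relative to DMSO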
# TWEAK-Fn14 inh: inhibitors of TWEAK-Fn14 interaction signaling | TWEAK-stimulated Fn14 reporter cells, luciferase luminescence, 8 h | inhibition, % at 10 µM | actives 2% (n = 360,000) | AID 1159606; in the data active = inhibition above about 50%
# TROY NFkB inh: inhibitors of TROY-dependent NF-kB signaling; Q293 LMP1-TROYcd NF-kB luciferase reporter, 4 h; actives 0.98% (n = 360,000); inhibition, % at 10 µM; AID 1347056;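 active = compounds whose plate-normalised and pattern-corrected inhibition of the luciferase reporter signal at the single screening dose is 50% or more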
# Active calls of the source: *; ? = inconclusive; . = no result shown. Compounds with a hit are over-represented: about 2.8% of the library has one in this group of screens.
SMILES,LGR2 antag,PAX8 inh HTS,EWS-Fli block,TWEAK-Fn14 inh,TROY NFkB inh
O=C(C[C@H]1C[C@@H]2c3cc(NS(=O)(=O)c4ccc(F)cc4)ccc3O[C@@H]2[C@@H](CO)O1)NCc1ccccc1,-10,20,4,.,.
C[C@H](CO)N1C[C@H](C)[C@H](CN(C)Cc2ccc(C(=O)O)cc2)Oc2ccc(NS(C)(=O)=O)cc2CC1=O,1,-28,-1,.,.
O=C(N/N=C\c1c(O)ccc2ccccc12)c1cncc(Br)c1,16,65*,0,-3,19
CC(Nc1nc(-c2ccc(Cl)cc2)cs1)c1nc2cc(Cl)c(N3CCCCC3)cc2n1CCOCCO (stereo not given),?,25,1,54*,40
Nc1c(C(=O)Nc2cccc(C(=O)O)c2)sc2nc3c(cc12)CCCC3,76*,85*,85*,29,-49
OCc1cccc(-c2cnc3c(Nc4cccc(OC(F)(F)C(F)F)c4)nccn23)c1,66*,-52,-41,57*,42
COc1cc(/C=N/NC(N)=S)cc(Br)c1OCc1ccccc1F,41,70*,.,64*,12
Cc1ccc(/C=C/C(=O)N2CCN(c3cccc(C(F)(F)F)c3)CC2)cc1,-2,89*,2,5,4
C[C@H](O)C#Cc1ccc([C@@H]2[C@@H](CO)N3CCCCN(S(=O)(=O)c4ccccc4)C[C@H]23)cc1,-1,76*,7,.,.
COc1cc2[nH]c3c(N4CCN(c5ccccn5)CC4)ncnc3c2cc1OC,.,.,.,73*,38
Cc1cc(C2CCCCC2)n(O)c(=O)c1,6,73*,31,-15,7
COCC(=O)Nc1ccc2c(c1)OC[C@H](C)N(Cc1ccccc1OC)C[C@H](C)[C@H](OC)CN(C)C2=O,-5,-25,10,.,.
COc1ccc(C(=O)Nc2cc(C)on2)c(OC)c1,-49,-104,-74,20,-13
COC(=O)c1ccc(NC(=O)c2nc(S(=O)(=O)Cc3cccc(C)c3)ncc2Cl)cc1,6,26,.,72*,76*
COc1ccc(C2CC(c3ccc(Br)cc3)=NN2C(=S)Nc2ccccc2)cc1 (stereo not given),-49,123*,-58,1,-67
COc1cccc(-c2ccc([C@@H]3[C@H](CO)N(C(C)=O)C34CN(C(C)=O)C4)cc2)c1,-3,.,1,.,.
COc1ccc2[nH]c3c(c2c1)CCN1C(=O)CC[C@H]31,.,0,4,.,.
CCc1ccccc1NC(=O)CCS(=O)(=O)c1ccc(Br)cc1,-3,-7,9,70*,-16
CCN1CCN(CCCNC(=O)c2ccc(/C=C3/Sc4ccccc4N(Cc4ccccc4F)C3=O)cc2)CC1,21,-28,10,7,60*
COc1ccc(CC2(CO)CCN(S(=O)(=O)c3cccc4cccnc34)CC2)cc1,-4,2,0,56*,14
C[C@@H]1CCCCO[C@@H](CN(C)S(=O)(=O)c2ccc(F)cc2)[C@H](C)CN([C@@H](C)CO)C(=O)c2cc(NC(=O)Nc3ccc(C(F)(F)F)cc3)ccc2O1,2,41,-7,.,.
COc1cccc(CNc2nc3cc(-c4cnn(Cc5ccccc5)c4)sc3c(=O)n2C)c1,.,6,14,68*,20
O=C(COC(=O)c1ccccc1)NC12CC3CC(CC(C3)C1)C2,-34,-7,-2,5,24
Cc1noc(C)c1NC(=O)N(C)C[C@H]1OCc2ccccc2-c2ccccc2C(=O)N([C@@H](C)CO)C[C@@H]1C,-2,-7,-7,.,.
COC(=O)C1=CN(c2ccc(OC)cc2)C(N)=C(C#N)C1c1ccccc1F (stereo not given),-25,18,43,.,.
SMILES,LGR2 antag,PAX8 inh HTS,EWS-Fli block,TWEAK-Fn14 inh,TROY NFkB inh
C[C@@H]1CN([C@@H](C)CO)C(=O)Cc2cc(NC(=O)Nc3ccc(C(F)(F)F)cc3)ccc2O[C@H]1CN(C)S(=O)(=O)c1cn(C)cn1,-3,15,5,.,.
COc1ccc(NC(=O)Nc2ccc3c(c2)CC(=O)N([C@@H](C)CO)C[C@@H](C)[C@@H](CN(C)Cc2ccc(Oc4ccccc4)cc2)O3)cc1,-18,98*,24,.,.
CCOc1ccc(C(=O)Nc2cc(C)ccn2)cc1,65*,24,?,77*,44
Cc1ccc(S(=O)(=O)Nc2ccc3c(c2)CC(=O)N([C@@H](C)CO)C[C@H](C)[C@@H](CN(C)Cc2ccc4c(c2)OCO4)O3)cc1,6,10,3,.,.
O=C(/C=C/c1ccc2c(c1)OCO2)Nc1nncs1,-45,-85,-82,10,-23
Cc1cccc(CC(=O)Nc2cccnc2)c1,-1,-2,4,103*,-4
C#CCN(C[C@@H]1[C@@H](OC(=O)Nc2cccs2)[C@@H](OC(=O)Nc2cccs2)Cn2c(=O)ccc(=O)n21)S(=O)(=O)c1ccc(C)cc1,48,113*,?,108*,73*
C[C@@H]1CN([C@@H](C)CO)C(=O)Cc2cc(NC(=O)c3ccncc3)ccc2O[C@H]1CN(C)Cc1ccc(Oc2ccccc2)cc1,16,34,35,.,.
COc1cccc(F)c1C(C[N+](=O)[O-])c1c(N)n(C)c(=O)n(C)c1=O (stereo not given),64*,100*,36,58*,43
O=C(C[C@H]1CC[C@@H]2[C@H](COC[C@@H](O)CN2C(=O)Nc2ccc(C(F)(F)F)cc2)O1)NCC1CC1,10,11,-12,.,.
O=C(Nc1ccc(C(F)(F)F)cc1)Nc1ccc2c(c1)[C@@H]1C[C@H](CC(=O)N3CCc4ccccc4C3)O[C@@H](CO)[C@@H]1O2,3,-7,12,.,.
O=C(C1CCOCC1)N1C[C@H]2[C@@H](c3ccccc31)[C@H](CO)N2C(=O)Nc1ccccc1F,4,6,-1,.,.
COCCN(C(=O)COC(=O)/C=C/c1cccc(OC)c1)c1c(N)n(CC(C)C)c(=O)[nH]c1=O,8,67*,-2,4,-10
Cc1ccc(-c2nc(CS(=O)(=O)CC(=O)NCCCN(Cc3ccccc3)C(C)C)c(C)o2)cc1,15,6,13,0,16
COc1ccc(NS(=O)(=O)c2cc(C(=O)O)ccc2C)cc1,18,.,0,9,-25
COc1ccc(CNC(=O)C[C@@H]2CC[C@@H](NS(=O)(=O)c3cccc(OC)c3)[C@H](CO)O2)cc1,13,.,6,.,.
COc1ccc(S(=O)(=O)N(C)C[C@H]2Oc3ccc(NC(=O)Nc4ccc(C(F)(F)F)cc4)cc3C(=O)N([C@H](C)CO)C[C@@H]2C)cc1,-6,94*,1,58*,30
O=c1c(Cl)c(Nc2cccc(Cl)c2)cnn1-c1nc2ccccc2s1,14,-121,.,62*,26
CNC(=O)C[C@@H]1CC[C@@H]2[C@H](COc3ccc(NC(=O)NC4CCCC4)cc3C(=O)N2C)O1,-7,-10,-12,.,.
CCCNC(=O)[C@@H]1[C@@H](CO)[C@@H]2Cn3c(ccc(-c4ccccc4F)c3=O)[C@@H]2N1C(=O)CC,-1,1,-2,.,.
COC(=O)c1c(NC(=O)C2COc3ccccc3O2)sc2c1CCN(C(C)=O)C2 (stereo not given),17,4,.,55*,30
CC(=O)N1CCCc2cc(S(=O)(=O)N3CCCC(C(=O)N4CCN(c5cc(C)ccc5C)CC4)C3)ccc21 (stereo not given),6,50,18,54*,44
O=C(C[C@H]1CC[C@@H]2[C@H](COC[C@H](O)CN2Cc2ccccc2)O1)NCc1ccccc1Cl,-8,-5,-5,.,.
CC(=O)c1ccc(Nc2c3c(nc4ccccc24)CCCC3)cc1,8,12,71*,0,15
C[C@H](CO)N1C[C@H](C)[C@@H](CN(C)Cc2ccc(C(F)(F)F)cc2)Oc2ccc(NC(=O)CCCCCC(=O)Nc3ccccc3N)cc2CC1=O,-45,-11,42,.,.

# From PubChem BioAssay
